High-throughput results: PubChem, National Center for Advancing Translational Sciences (NCATS)
An excerpt weighted towards active compounds, which were near 3.6% of everything screened.
aSyn rescue = rescues yeast growth from alpha-synuclein toxicity; Yeast expressing alpha-synuclein, growth rescue, BacTiter-Glo, 24 h; Potency, µM (titrated, usually from 46.1 µM), without a hit: at the top dose growth rescue (activation), actives largely listed as activators; 370,000 tested, 0.14% active; AID 652106; also: % of control where 0% means no effect; nearly all actives have a fitted effect of over 65% in size
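Rescue of yeast growth: cells expressing toxic alpha-synuclein, induced in galactose at OD600 0.02, incubated with compound 24 h at 30 C. ATP luminescence quantified growth; inhibitors of toxicity appear as activators.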
Abeta rescue = restores growth of yeast expressing A-beta42 peptide | AID 1347071 | yeast expressing A-beta42, growth rescue, OD600, 48 h; response scale: 0% DMSO, 100% iron-clioquinol control | Potency, µM (highest dose often 46.1 µM), hits mostly activators | 410,000 tested, 0.063% active; also: nearly all actives have a fitted effect of over 55% in size
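Yeast growth medium received pinned compounds, then yeast cells expressing toxic A-beta were added; plates incubated at 30 C for 48 hr. Growth read as absorbance at 600 nm, normalized to DMSO and equimolar FeCl3 plus clioquinol controls.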
FUS suppressor = FUS proteinopathy suppression in yeast. 390,000 tested, 0.24% active. S. cerevisiae FUS-expressing, growth rescue, OD600, 24 h. Potency, µM (top dose mostly 76.6 µM), actives largely listed as activators;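 also: plate controls were DMSO vehicle for no effect and reference control for full effect; nearly all actives have a fitted effect of over 55% in size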
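Steps: raffinose overnight preculture; dilution to OD 0.005 in 2% galactose minimal medium; compound addition (concentration series); 24hr at 30C, 99% humidity; absorbance read at 600 nm.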
ClpP mod = qHTS Assay for Activators of ClpP. 340,000 tested, 1.9% active. ATP-dependent Clp protease proteolytic subunit (Bacillus subtilis (strain 168)), P80244. Potency, µM (highest dose often 57.5 µM), without a hit: at the top dose activity change, negative = active. AID 651965, 2013. purified B. subtilis ClpP, FRET peptide cleavage, 20 min; active = well fitted falling curve with a large enough effect; inconclusive = small, poorly fitted or top-dose-only effect; inactive = no such curve, though single readings can be large or run the other way; also: the source files actives as falling curves though it sought activators and does not explain the sign; nearly all actives have a fitted effect of over 65% in size
Target sequence (P80244 whole entry, looked up): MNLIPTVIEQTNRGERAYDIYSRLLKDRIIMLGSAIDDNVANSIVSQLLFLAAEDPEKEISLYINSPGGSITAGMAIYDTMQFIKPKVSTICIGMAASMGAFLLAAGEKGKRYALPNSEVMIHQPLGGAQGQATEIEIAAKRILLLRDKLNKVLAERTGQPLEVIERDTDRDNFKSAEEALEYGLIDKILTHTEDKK
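Purified B. subtilis ClpP, 10 microg/mL final in Tris/HCl pH8 with KCl, BSA, glycerol and Tween-20, cleaved an Abz/nitrotyrosine-quenched decapeptide. Fluorescence (ex 320, em 430) was read at 0 and 20 min at room temperature. Delta was normalized to 5.8 microM ADEP and DMSO/no-enzyme controls.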
Mm-Cpn inhibitor = inhibitors of Methanococcus maripaludis chaperonin TRiC (MmCpn); purified Mm-Cpn ATPase, ADP Transcreener TR-FRET; Potency, µM (top dose mostly 76.9 µM), for inactives: at the top dose activity, negative = inhibition, actives largely listed as inhibitors; 330,000 tested, 0.031% active; AID 504842; also: % is scaled to controls: 0 for no effect and ±100 for the full control effect; nearly all actives have a fitted effect of over 80% in size
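ATPase turnover read by TR-FRET ADP competition (Eu cryptate antibody/ADP-d2, 665/590 nm): 10uM ATP final, 25nM Mm-CPN final, 30 min 37degC after 10-min compound preincubation, pH 7.4 Tris/KCl/MgCl2/DTT buffer.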
TDP43 rescue = inhibitors of TDP-43 toxicity in yeast; TDP-43 expressing yeast growth rescue, BacTiter-Glo, 24 h; Potency, µM (highest dose often 46.1 µM), for inactives: at the highest dose growth rescue (activation), hits mostly activators; 410,000 tested, 1.8% active; also: % of control where 0% means no effect; nearly all actives have a fitted effect of over 50% in size
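Cell-based yeast growth screen: TDP-43 expression induced in galactose, inoculum OD600=0.02 after raffinose pregrowth to mid-log. Read-out BacTiter-Glo luminescence at 24 hr, 30 deg C; inhibition of toxicity seen as signal increase.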
Starred values were filed as active, the others as inactive; i = inactive; u = inconclusive; x = no result given; ! = a repeat was not active. Unless noted, calls follow the shape of the dose curve; as a rule, active = well fitted curve in the direction sought with a large enough effect; inconclusive = small, poorly fitted or top-dose-only effect, or another doubt; inactive = no such curve, though single readings can be large; an effect the other way counts as inactive or inconclusive. Potency is read from the fitted curve at half-maximal effect.

SMILES	aSyn rescue	Abeta rescue	FUS suppressor	ClpP mod	Mm-Cpn inhibitor	TDP43 rescue
CCOC(=O)c1sc2nc(N3CCOCC3)c3c(c2c1N)CC(C)(C)N(C)C3	0%	i	i	7.1µM*	-2%	3%
c1ccc2cc3[nH]c(CNc4nc(N5CCOCC5)nc5c4ncn5-c4ccsc4)nc3cc2c1	x	x	14µM*	x	x	x
CS(=O)(=O)c1ccccc1NC(=O)COc1ccccc1C(=O)Nc1ccccc1	-1%	x	x	-3%	x	x
Cc1cccn2c(=O)c3cc(C#N)c(=O)n(-c4nnc(SCc5ccc(Cl)cc5)s4)c3nc12	x	i	i	4%	x	16%
C/C(Cc1ccccc1)=N\NC(=O)C1CCCCC1	1%	i	i	28µM*	-2%	15%
CCCCCCSc1cc(C)nc2ncnn12	1%	i	i	1%	3%	25µM*
CCCCCCCCNc1ccccc1S(=O)(=O)NCc1ccccc1	2%	i	i	32µM*	-2%	-7%
CCCCN1C(=O)C2(OCCCO2)c2cccc(C)c21	6%	i	i	u	0%	20µM*
COC(=O)[C@]12C[C@H](CC(=O)N3CCN(C(=O)c4ccco4)CC3)C(=O)N(Cc3ccco3)C1=C[C@H](C1CCCC1)O[C@@H]2C	x	x	i	x	x	x
CC(C)c1cccc(-c2csc(C(O)c3ccc(F)c(F)c3)n2)c1 (centres undefined)	-29%	i	i	-4%	x	-72%
Cc1ccc(-c2nc3ccccn3c2Nc2ccccc2)o1	-16%	i	i	1%	-1%	9%
Oc1ccccc1N=Nc1ccccc1O	13µM*	u	i	0%	-1%	u
NC(=O)C1=C(N=C2CCCCC2)CCCC1	-10%	i	x	32µM*	x	0%
CCOc1ccccc1-c1nc(-c2ccc(-c3ccccc3)nc2OCC)no1	x	i	i	13µM*	x	23%
CC1CC2(CCCCC2)Nc2ccc3ccccc3c21 (centres undefined)	1%	i	i	18µM*	2%	17%
COc1ccc(O)c(/C=N/n2c(-c3ccco3)csc2=Nc2cccnc2)c1	-8%	i	x	0%	0%	14%
CCCCNC(=O)c1[nH]c(C)c(C(C)=O)c1C	4%	i	i	x	-3%	-10%
O=C(c1ccco1)N1CCN(S(=O)(=O)c2cc(Cl)ccc2Cl)CC1	13%	i	i	-1%	0%	18µM*
O=C(Nc1cc(-c2cccc(Cl)c2)nn1-c1ccccc1)c1ccccc1F	x	i	i	-26%	x	15%
CCCNc1ncnc2c1c(-c1ccccc1)cn2-c1ccccc1	x	i	u	-16%	x	22µM*
COc1cccc(CCNS(=O)(=O)c2c(C)n[nH]c2C)c1	x	x	i	x	x	x
C[C@@H]1CC=C[C@@H]2[C@H]1C(=O)N(Cc1ccccc1)[C@H]2c1ccccc1Br	-12%	i	i	-3%	3%	11µM*
C[C@@H]1COC(=O)[C@H](NC(=O)OCC2c3ccccc3-c3ccccc32)C/C=C\C[C@@H](CC(=O)N(CCO)Cc2ccccc2)C(=O)N1	0%	i	i	-1%	1%	18%
Cc1cc(C(=O)COc2ccccc2C#N)c(C)n1C1CC1	13%	i	i	x	-3%	5%
